Only some compounds are listed: those with a hit (about 10% of all), similar ones and a draw of the others.
HP1b binding inh: HTS for Inhibitors of HP1-beta Chromodomain Interactions with Methylated Histone Tails; Chromobox protein homolog 1 (Homo sapiens), P83916; AlphaScreen HP1-beta / biotin-H3K9me3 peptide binding; Potency, µM (series often up to 114 µM), inactives show top-dose activity change, negative = inhibition, actives largely listed as inhibitors; hit rate 0.56% among 390,000; further: potency means the concentration at half of the fitted maximal effect; nearly all actives have a fitted effect of over 70% in size
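Compound inhibition of the preformed complex between 50 nM HP1-beta and 50 nM biotinylated H3K9me3 peptide was read by AlphaScreen. Buffer was PBS pH 7.4 with 0.01% Tween-20. Incubations ran 30 min at room temperature, with 10 ug/mL donor/acceptor beads.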
G9a block: qHTS Assay for Inhibitors of Histone Lysine Methyltransferase G9a; hit rate 8.8% among 350,000; Potency, µM (highest dose often 102 µM), without a hit: top-dose activity, negative = inhibition, most hits filed as inhibitors; AID 504332, 2011; G9a H3K9 monomethylation, AlphaScreen, 2 h; further: potency means the concentration at half of the fitted maximal effect; on the % scale 0 is the no-effect control and ±100 the full control effect; nearly all actives have a fitted effect of over 75% in size
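AlphaScreen read-out: biotin-H3K9 peptide (500 nM) methylation by 20 nM enzyme with 20 uM SAM, 2 h at room temperature after 15 min compound preincubation; anti-monomethyl H3K9 antibody plus donor/acceptor beads, 10 min dark.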
JMJD2A Tudor: qHTS Assay for Inhibitors of JMJD2A-Tudor Domain; Lysine-specific demethylase 4A (Homo sapiens), O75164; AlphaScreen JMJD2A-Tudor / H3K4me3 peptide binding; Potency, µM (series often up to 114 µM), for the others: at the highest dose activity change, negative = inhibition, most hits filed as inhibitors; hit rate 4.4% among 390,000; AID 504339, 2011; further: potency means the concentration at half of the fitted maximal effect; on the % scale 0 is the no-effect control and ±100 the full control effect; nearly all actives have a fitted effect of over 50% in size
Six1-Eya2 blk: qHTS Assay for Inhibitors of the Six1/Eya2 Interaction; activity change, % (test concentration not listed); AlphaScreen GST-Six1/His-Eya2 binding, biochemical; stronger effect = lower value; AID 651725, 2012; Homeobox protein SIX1 (Homo sapiens) + Protein phosphatase EYA2 (Homo sapiens), …; hit rate 0.56% among 360,000; in the data active means activity change below about -65%; inconclusive means mostly about -30% to -63%; further: on the % scale 0 is the no-effect control and ±100 the full control effect
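AlphaScreen luminescence read after one hour at 37 °C in darkness. Pin-transferred compounds met GST-Six1 and His-Eya2 protein (5X stock 250 nM/500 nM) plus glutathione donor and Ni-chelate acceptor beads (5X, 50 ug/mL).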
CtBP-E1A inh: qHTS Assay for Inhibitors of the CtBP/E1A Interaction; CtBP / adenovirus E1A interaction (AlphaScreen); hit rate 0.49% among 340,000; AlphaScreen GST-E1A/His-CtBP binding, 1536-well; stronger effect = lower value; AID 651724, 2012; activity change, % (test concentration not listed); in the data active means activity change below about -65%; inconclusive means mostly about -30% to -63%; further: on the % scale 0 is the no-effect control and ±100 the full control effect
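Protein mix (5X: 125 nM each GST-E1A, His-CtBP) was incubated with pinned compound 2 h at 37 deg C in dark, in 50 mM Tris pH 8.0 buffer with 300 mM NaCl. Glutathione donor and nickel acceptor beads followed; AlphaScreen signal read after 1 h.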
BAZ2B inh: qHTS Assay for Inhibitors of BAZ2B | Bromodomain adjacent to zinc finger domain protein 2B (Homo sapiens), Q9UIF8 | Potency, µM (top dose mostly 114 µM), for inactives: at the top dose activity change, negative = inhibition, usual class: inhibitors | hit rate 4.4% among 360,000 | AlphaScreen BAZ2B-H3K14Ac peptide displacement; further: potency means the concentration at half of the fitted maximal effect; on the % scale 0 is the no-effect control and ±100 the full control effect; nearly all actives have a fitted effect of over 60% in size
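Multi-concentration screen (max 110 uM) measuring displacement of acetylated histone H3 peptide from BAZ2B by AlphaScreen, using 50 nM protein, 50 nM peptide and 10 ug/mL streptavidin donor plus Ni-chelate acceptor beads.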
* hit, by the source's call; u = inconclusive; x = not tested or not shown; [ ] = remark or other dose. Unless noted, the call rests on the fitted dose curve; in most records, active means well fitted inhibition curve with a large enough effect; inconclusive means small, poorly fitted or top-dose-only effect; inactive means no such curve, though single readings can be large or run the other way.

SMILES	HP1b binding inh	G9a block	JMJD2A Tudor	Six1-Eya2 blk	CtBP-E1A inh	BAZ2B inh
O=C1NN(c2cccc(Br)c2)C(=O)/C1=C/c1ccc(-c2cc([N+](=O)[O-])ccc2O)o1	u	-156.1%[59 µM]	u	-7.3	x	2.24µM*
COc1ccc(N2CCN(C(=O)Cc3ccc(Cl)cc3)CC2)cc1	-8.4%	50.1µM*	-34.5%	u	-12.5	u
COC(=O)c1c(NC(=O)CCC(=O)O)sc2c1CCCCC2	-13.9%	u	-9.0%	3.8	5.7	-17.4%
CCN(CC)c1ccc(C(=O)NCc2nc3cccnc3n2Cc2ccc(C)cc2)cc1	11.2%[57 µM]	-2.4%[59 µM]	u	x	x	-33.1%
Cn1c(=S)[nH]c(=O)c2ncc(=O)[nH]c21	28.1%	u	28.2µM*	0.0	7.4	-20.8%
CC1CCN(S(=O)(=O)c2nnc(NC(=O)c3ccccc3Br)s2)CC1	47.1%	2.5%	-10.9%	3.9	-11.6	13.2%
CCOC(=O)CNC(=O)CN1CCCN(S(=O)(=O)c2ccc(Br)s2)CC1	33.7%	50.1µM*	-14.2%	-4.0	-1.6	5.7%
Clc1nc2ccccc2cc1/C=N/Nc1nc2ccccc2[nH]1	34.6%	-0.7%[59 µM]	-26.6%	-3.5	2.9	-37.6%
COc1ccsc1C(=O)N1CCN(Cc2ccc3c(c2)OCO3)CC1	25.2%	-10.0%[12.7 µM]	2.0%	-2.7	-9.5	4.4%
C=CCn1c(SCC(=O)Nc2nc(C)cs2)nnc1C(C)NC(=O)c1ccccc1Cl (centres undefined)	18.9%	u	89.1µM*	0.6	-8.9	-5.6%
CCCC(=O)Nc1cc(-c2nc3cccnc3s2)ccc1C	-15.0%	u	-33.9%	x	x	u
COc1ccc(/C=N/NC(=O)CN(Cc2ccccc2)S(=O)(=O)c2ccc3c(c2)OCCO3)cc1	26.6%	-11.4%[59 µM]	-20.6%	-65.4*	-4.0	-8.0%
CN(C)S(=O)(=O)c1ccc(N2CCCC2)c(C(=O)NNC(=O)c2ccccc2)c1	11.5%	-7.3%[12.7 µM]	-12.7%	-10.8	-24.6	-3.4%
CN1/C(=C\C(=O)CSc2cccc[n+]2[O-])C(C)(C)c2ccccc21	34.6%	10µM*	-3.2%	1.9	3.2	-4.7%
Cc1cccc(CNC(=O)c2ccc(Cn3c(=O)c4cccn4c4cccnc43)cc2)c1	16.0%	0.1%[59 µM]	-13.9%	x	x	-6.4%
Cc1cccc(NC(=O)COC(=O)c2cc(C)oc2C)c1	3.7%	-6.3%	-15.1%	1.1	-5.5	-37.0%
CCOC(=O)c1sc(NC(=O)CNCc2ccccn2)c(C(=O)OCC)c1C	9.3%	x	u	u	-71.5*	28.2µM*
CC(=O)c1sc(NCc2ccc(C)cc2)nc1C	24.0%	56.2µM*	-23.8%	-3.0	-26.5	-21.7%
O=C(Nc1nc(=O)c2ccccc2s1)c1ccc(F)cc1	69.8%	1.78µM*	u	0.0	46.0	u
C=CCNC(=O)C1CC(=O)N(c2ccc(OCC(=O)Nc3ccc(Cl)cc3)cc2)C1 (centres undefined)	9.2%	11.1%	70.8µM*	7.2	-1.8	2.7%
CCSc1nc2c(c(=O)[nH]1)C(c1cccs1)C(C(=O)OC)=C(C)N2 (centres undefined)	45.0%	-10.4%	-13.8%	9.3	-22.9	2.9%
Cc1ccc(CNC(=O)Cc2ccc(-n3cccc3)cc2)cc1	47.5%	24.3%	11.3%[57.1 µM]	0.4	-1.1	2.3%
O=C(COC(=O)c1cnccn1)c1ccc([N+](=O)[O-])cc1	4.9%	25.1µM*	-14.9%	-5.6	-11.3	u
CC(C)c1ccc(S(=O)(=O)c2nnn3c2nc(NC2CCCC2)c2sccc23)cc1	-3.8%	-2.1%[59 µM]	-22.7%	x	x	-9.6%
COc1cccc(-c2cc(=O)c3cc(NC(=O)c4ccccc4)ccc3[nH]2)c1	17.8%	10.4%	-24.1%	-2.6	2.3	-0.3%
CCCCNC(=O)CCC(=O)Nc1ncc(-c2ccc(C)cc2)n1C	7.6%	3.4%	u	-2.8	-1.3	u
